The panel holds about 83,000 compounds, 20% with a hit somewhere; the sample as a whole holds those more often.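 Growth was measured after 48 h exposure to one concentration of compound in 96-well plates. Values under 10 count as active.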 Values without a mark were called inactive. Active and inactive are the calls of the source.

The subject of the first assay is HCC-2998 colon. Kind of assay: NCI-60 one-dose screen, 48 h (100 = growth as untreated, 0 = no growth, -100 = all killed). The settings on record: 10 µM unless noted.
As for `O=C1N/C(=N/N=C(c2ccccc2)c2ccccc2)S/C1=C\c1ccc(Br)cc1`, the growth is 99.5%. `O=C(NCCN1CCOCC1)c1cncnc1Nc1ccc2c(ccn2Cc2ccccn2)c1`: the growth is 100%. Take `Cc1ccc(C(F)(F)F)cc1N1CCN(C(=O)[C@H]2C[C@H]2c2ccc(C(F)(F)F)nc2)CC1`: the growth is 101%. On to `CC(=O)/C(Br)=C/c1ccc(Br)o1`, for which the growth is 93.4%. On the same count and under the same terms, then `CCN(CC)CCOc1ccc(/C(=C(\C)Cc2ccc(OC)cc2)c2ccc(O)cc2)cc1`, with 0.439% (active); and `COc1ccc(/C=C2/CCc3cc4ccc(OC)cc4[o+]c32)c(O)c1`, with 64.3%; and `C[C@@H]1N=C(c2ccc(Cl)cc2Cl)Nc2nc3ccccn3c2C1=O`, with 75.4%.

Consider `CCCC[N+]1(C)CCN=C1Cc1ccccc1` (stereo not drawn), for which the growth was 93.7%.

A further assay has as its system KM12 colon. The assay is described as above. To be noted: 10 µM unless noted.
With `O=C1N/C(=N/N=C(c2ccccc2)c2ccccc2)S/C1=C\c1ccc(Br)cc1`, the growth was 92.9%. On to `N#CC1=C(N)Oc2c(ccc3ccccc23)C1c1cc2ccccc2n2nnnc12` (stereo not drawn), for which the growth was 18.1%. As for `O=C(NCCN1CCOCC1)c1cncnc1Nc1ccc2c(ccn2Cc2ccccn2)c1`, the growth is 107%.

On to `CN1CCN(Cc2ccc(NC(=O)c3cncc(C#Cc4cnc(N)c5ncccc45)c3)cc2Cl)CC1`, for which the growth was 23%. Still for that read-out and setting: next, `CC1(C)CC(=O)C2=C(C1)OC(C(=O)c1ccccc1)C2c1cccc(Oc2ccccc2)c1` (stereo not drawn): 37.7%; `Cc1ccc2c(c1)CC(O)CC1C(=O)N(CCO)CC(=O)N21` (stereo not drawn): 105%. Still for that read-out and setting: next, `O=S(=O)(c1ccc(NCSc2nc3ccccc3s2)cc1)c1ccc(NCSc2nc3ccccc3s2)cc1`: 102%. As for `Cc1ccc(C(F)(F)F)cc1N1CCN(C(=O)[C@H]2C[C@H]2c2ccc(C(F)(F)F)nc2)CC1`, the growth is 91.8%. The same measure, in the same setting: then `CNC(=O)c1cc(Oc2ccc3nc(NC(=O)Nc4ccc(F)cc4F)sc3c2)ccn1`, with 72.6%; and `CSc1nn2c(-c3cc4cc(Br)ccc4oc3=O)ccnc2c1C#N`, with 107%; and `CCCCCC(C)(O)C(C(=O)O)c1ccccc1` (stereo not drawn), with 104%. Same read-out and setting: then `O=C(O)CCCN1C(=O)CSC1=S`, with 101%; and `COC(=O)c1c(C)nc(C)c2c1C(=O)C(Br)=C(NCCCCO)C2=O`, with 61.9%; and `COc1ccc(C(=O)/C=C/Nc2cc(-c3ccccc3)nn2-c2ccccc2)cc1`, with 99.9%. Same read-out and setting: next, `Cc1ccc(Nc2oc(-c3ccccc3)nc2[P+](c2ccccc2)(c2ccccc2)c2ccccc2)cc1`: -51.5% (active); `CNC1=C([N+](=O)[O-])C(c2ccc(OC)cc2)C(C#N)=C(c2ccc[nH]2)O1` (stereo not drawn): 114%; `COc1ccc(-c2cn(Cc3ccc4c(Br)cc(Br)c(O)c4n3)nn2)cc1`: 99.4%. Take `C#Cc1cccc(Nc2nc(Cl)nc3cc(NC(=O)CCl)ccc23)c1`: the growth is -62.5% (active).

Take `Cc1cc2nc(C(Cl)Cl)nc(-c3ccccc3)n2n1`: the growth was 18.2%.

As to `O=C(CSc1nnc(-c2cc(-c3ccc(Cl)cc3)nc3ccccc23)n1-c1ccccc1)Nc1ccc(Cl)cc1`, the growth is 102%. As to `Clc1ccc(C2=Nn3c(nnc3-c3cc(Cl)cc(Cl)c3Cl)SC2)cc1`, the growth is 23.5%. As to `C=CC(=O)Nc1ccc2ncnc(Nc3cccc(NS(=O)(=O)CCC)c3Cl)c2c1`, the growth was 78.4%. On to `C#CCOC(=O)C(N)CSSCC(N)C(=O)O` (stereo not drawn), for which the growth is 108%. `CC(=O)/C(Br)=C/c1ccc(Br)o1`: the growth was 105%.

As for `CSc1nc(N)c2c(n1)NC(c1ccccc1)C1CCc3ccccc3C1=N2` (stereo not drawn), the growth was 48.3%. In the case of `Cn1cc(-c2csc(-c3cn(CCO)c4ccc(F)cc34)n2)c2cccnc21`, the growth was 30.6%. On the same count and under the same terms, then `Nc1ncc(-c2ccc3ncnc(N4CCc5cc(F)c(Cl)cc54)c3c2)cn1`, with 58%; and `C=C(C[n+]1ccccc1)[C@@H]1CC[C@]2(C(=O)OC)CC[C@]3(C)[C@H](CC[C@@H]4[C@@]5(C)CCC(=O)C(C)(C)[C@@H]5CC[C@]43C)[C@@H]12`, with 78.4%.

Consider `O=C(CSc1nc(-c2ccccc2)cn1-c1ccc(Cl)cc1)c1ccc([N+](=O)[O-])cc1`, for which the growth was 82.6%.

As for `O=CN1N=C(c2cccc(Nc3ccncc3)c2)CC1c1ccc2c(c1)OCO2` (stereo not drawn), the growth was 98.4%.

As for `CCN(CC)CCOc1ccc(/C(=C(\C)Cc2ccc(OC)cc2)c2ccc(O)cc2)cc1`, the growth was 32.4%. The same measure, in the same setting: then `Cc1nc2cccc(NCc3ccc(C(=O)NO)cc3)c2c(=O)n1-c1ccccc1`, with 29.8%; and `COc1ccc(/C=C2/CCc3cc4ccc(OC)cc4[o+]c32)c(O)c1`, with 45.4%. Same read-out and setting: next, `CCCC1Cc2cc(-n3nc(C)c4c3CC(C)(C)CC4=O)cc(NC3CCC(O)CC3)c2C(=O)N1` (stereo not drawn): 15.5%; `C#Cc1cccc(Nc2ncnc3ccc(-c4cnc(Cl)c(NS(C)(=O)=O)c4)cc23)c1`: -54.3% (active).

As for `O=C1/C(=C/c2cccc(Br)c2)COc2ccc(O)c(O)c21`, the growth was -60.9% (active). Still for that read-out and setting: next, `C=C(C)[C@@H]1CC[C@]2(COC(=O)c3cccnc3)CC[C@]3(C)[C@H](CC[C@@H]4[C@@]5(C)CCCN(C(=O)c6cccnc6)C(C)(C)[C@@H]5CC[C@]43C)[C@@H]12`: 31.2%; `C[C@@H]1N=C(c2ccc(Cl)cc2Cl)Nc2nc3ccccn3c2C1=O`: 23.8%.

On to `CCCC[N+]1(C)CCN=C1Cc1ccccc1` (stereo not drawn), for which the growth is 118%. Same read-out and setting: then `O=C(OCC(O)(CO)C(=O)NC12CC3CC(CC(C3)C1)C2)c1ccc(Cl)cc1` (stereo not drawn), with 103%.

The record behind these values is PubChem BioAssay (NCI).
